Source: the supplement of paper PMC6992640
± gives the standard deviation of the averaged measurements.

Legend:
Experiment in all cases: cell viability (% of vehicle); higher = less cytotoxic
Settings in all cases: 10 µM; 72 h
HCI01 = tested on: HCI01 (cells of a triple-negative basal-like breast cancer xenograft)
HCI03 = tested on: HCI03 (cells of an ER-positive luminal breast cancer xenograft)
HCI09 = tested on: HCI09 (cells of a triple-negative luminal androgen receptor type breast cancer xenograft)
HCI11 = tested on: HCI11 (cells of an ER-positive luminal breast cancer xenograft)
HCI13 = tested on: HCI13 (cells of an ER-positive luminal breast cancer xenograft)
HCI16 = tested on: HCI16 (cells of a triple-negative basal-like breast cancer xenograft)
UCD52 = tested on: UCD52 (cells of a triple-negative basal-like breast cancer xenograft)
WHIM2 = tested on: WHIM2 (cells of a triple-negative basal-like breast cancer xenograft)
WHIM30 = tested on: WHIM30 (cells of a triple-negative basal-like breast cancer xenograft)
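Also: PDX cells carrying CMV promoter-driven luciferase, viability read as total photon flux per second by IVIS imaging following D-luciferin, vehicle control 0.1% DMSO.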

| Compound | cell viability (HCI01) | cell viability (HCI03) | cell viability (HCI09) | cell viability (HCI11) | cell viability (HCI13) | cell viability (HCI16) | cell viability (UCD52) | cell viability (WHIM2) | cell viability (WHIM30) |
| --- | --- | --- | --- | --- | --- | --- | --- | --- | --- |
| CCCC(C(=O)OCCN(CC)CC)(c1ccccc1)c1ccccc1.Cl [SKF 525A (hydrochloride)] | 103 ± 33 | 123 | 93.8 ± 1.2 | 66.3 | 103 ± 28 | 130 | 61.5 ± 5.9 | 99.1 ± 11 | 119.8 ± 0.2 |
| CN1CCN(c2c(F)cc3c(=O)c(C(=O)O)cn4c3c2OCN4C)CC1 [Marbofloxacin] | 99.12 ± 0.67 | 99.3 | 69.9 ± 9 | 138 | 129 ± 17 | 114 | 136 ± 18 | 75.5 ± 2.6 | 148 ± 30 |
| Cn1c(=O)cc(N2CCCC(N)C2)n(Cc2cc(F)ccc2C#N)c1=O (stereo not given) [Trelagliptin] | 111 ± 7 | 116 | 112 ± 6.1 | 111 | 104 ± 1.3 | 95.2 | 96.2 ± 11 | 96.8 ± 4.5 | 121 ± 13 |
| Cc1cc(C)c2c(c1)C(N(Cc1cc(C(F)(F)F)cc(C(F)(F)F)c1)c1nnn(C)n1)CCCN2CC1CCC(C(=O)O)CC1 (stereo not given) | 41.2 ± 16 | 135 | 61.9 ± 53 | 98.5 | 51.4 ± 8.7 | 139 | 119 ± 2.1 | 91.8 ± 4.9 | 110 ± 6.3 |
| Cl.Cl.Clc1ccc(Nc2nnc(Cc3ccncc3)c3ccccc23)cc1 [Vatalanib (PTK787) 2HCl] | 136 ± 53 | 104 | 54.7 ± 2.1 | 92.3 | 45.8 ± 8.3 | 76.5 | 55.4 ± 5 | 46 ± 19 | 93.2 ± 2.6 |
| O=c1sn(-c2cccc3ccccc23)c(=O)n1Cc1ccccc1 [Tideglusib] | 119 ± 20 | 114 | 98.2 ± 11 | 96.3 | 95.7 ± 14 | 94.7 | 78.4 ± 1.8 | 86.22 ± 0.6 | 131 ± 9.7 |
| CC(=O)NCC1CN(c2ccc(N3CCOCC3)c(F)c2)C(=O)O1 (stereo not given) [Linezolid] | 99.5 ± 2.9 | 108 | 93.8 ± 5.2 | 103 | 98.1 ± 3 | 110 | 81 ± 12 | 80.7 ± 1.3 | 137 ± 14 |
| COC1C(O)CC(=O)OC(C)CC=CC=CC(OC2CCC(N(C)C)C(C)O2)C(C)CC(CC=O)C1OC1OC(C)C(OC2CC(C)(O)C(O)C(C)O2)C(N(C)C)C1O (stereo not given) [Spiramycin] | 133 ± 7.7 | 125 | 110 ± 12 | 116 | 78.9 ± 20 | 138 | 94.4 ± 1.5 | 149 ± 30 | 123 ± 5.8 |
| CS(=O)(=O)c1ccc(C(O)C(CO)NC(=O)C(Cl)Cl)cc1 (stereo not given) [Thiamphenicol] | 109 ± 26 | 104 | 85.8 ± 3.5 | 82.9 | 64.4 ± 4.1 | 103 | 84.7 ± 13 | 107 ± 29 | 122 ± 6.1 |
| Cc1cccn2c(=O)c(-c3nnn[n-]3)cnc12.[K+] [Pemirolast potassium] | 97.99 ± 0.96 | 98.7 | 84 ± 3.5 | 90.1 | 97.8 ± 29 | 108 | 92.2 ± 1.2 | 113 ± 7.9 | 93.4 ± 17 |
| CCCCOc1ccc(C(=O)CCN2CCCCC2)cc1.Cl [Dyclonine HCl] | 91.4 ± 36 | 110 | 98.2 ± 18 | 110 | 60.5 ± 2.6 | 88.6 | 90.6 ± 12 | 40 ± 16 | 129 ± 30 |
| COc1ccc(C=Cc2cc(OC)c(OC)c(OC)c2)cc1OP(=O)([O-])[O-].[Na+].[Na+] [Fosbretabulin (Combretastatin A4 Phosphate (CA4P)) Disodium] | 185 ± 47 | 115 | 110 ± 35 | 115 | 41.7 ± 5.6 | 132 | 86 ± 16 | 111 ± 12 | 104 ± 5.7 |
| CNS(=O)(=O)Cc1ccc2[nH]cc(CCN(C)C)c2c1.O=C(O)CCC(=O)O [Sumatriptan Succinate] | 89.3 ± 18 | 110 | 89.6 ± 31 | 82.8 | 81.4 ± 5.5 | 120 | 101 ± 13 | 106 ± 18 | 106 ± 4.2 |
| CCOC(=O)C(CCc1ccccc1)NC1CSC(c2cccs2)CN(CC(=O)O)C1=O.Cl (stereo not given) [Temocapril HCl] | 80.7 ± 40 | 103 | 106 ± 31 | 82.3 | 116 ± 9.8 | 101 | 88.7 ± 3.7 | 99 ± 12 | 114 ± 13 |
| CC(C)(OCc1nn(Cc2ccccc2)c2ccccc12)C(=O)O [Bindarit] | 86.5 ± 68 | 133 | 95.7 ± 2.3 | 86.6 | 136 ± 0.14 | 117 | 83.1 ± 3.1 | 110 ± 19 | 149 ± 27 |
| O=C1CCCC(=O)C1C(=O)c1ccc(C(F)(F)F)cc1[N+](=O)[O-] [Nitisinone] | 105 ± 31 | 110 | 93.2 ± 5.5 | 87.8 | 109 ± 25 | 137 | 103 ± 10 | 79.6 ± 4.9 | 149 ± 19 |
| Cn1c(=O)c2[nH]cnc2n(C)c1=O [Theophylline] | 98.1 ± 19 | 123 | 94 ± 22 | 66.9 | 92.4 ± 1.1 | 117 | 103 ± 5.6 | 86.5 ± 16 | 95.8 ± 16 |
| CNCC(O)c1ccc(O)c(O)c1.O=C(O)C(O)C(O)C(=O)O (stereo not given) [Epinephrine Bitartrate] | 90.1 ± 26 | 96.3 | 89 ± 23 | 90.8 | 71.7 ± 3.3 | 96.7 | 100 ± 8.4 | 67.4 ± 26 | 110.2 ± 1.1 |
| CC(C)NCC(O)COc1ccc(COCCOC(C)C)cc1.O=C(O)C=CC(=O)O (stereo not given) [Bisoprolol fumarate] | 129.4 ± 0.93 | 129 | 102 ± 30 | 113 | 93.1 ± 1.1 | 96.1 | 86.1 ± 8.9 | 93.9 ± 16 | 120 ± 2.5 |
| CS(=O)(=O)c1ccc(C2=C(c3ccccc3)C(=O)OC2)cc1 [Rofecoxib] | 127 ± 8.3 | 119 | 84.3 ± 18 | 99.7 | 141 ± 20 | 96.7 | 78.7 ± 10 | 99 ± 6.9 | 84.6 ± 5.8 |

| Compound | cell viability (HCI01) | cell viability (HCI03) | cell viability (HCI09) | cell viability (HCI11) | cell viability (HCI13) | cell viability (HCI16) | cell viability (UCD52) | cell viability (WHIM2) | cell viability (WHIM30) |
| --- | --- | --- | --- | --- | --- | --- | --- | --- | --- |
| CC(C)(Oc1ccc(Cl)cc1)C(=O)O [Clofibric Acid] | 109 ± 22 | 119 | 79.6 ± 22 | 99.3 | 94.8 ± 9.6 | 97.8 | 81.1 ± 14 | 93.3 ± 20 | 109.5 ± 0.67 |
| N=C(NCCCCCCNC(=N)NC(=N)Nc1ccc(Cl)cc1)NC(=N)Nc1ccc(Cl)cc1 [Chlorhexidine digluconate] | 77.9 ± 12 | 118 | 60.1 ± 19 | 76 | 68.6 ± 2 | 112 | 98.5 ± 24 | 48.8 ± 1.5 | 103 ± 6 |
| Br.CN(C)CCC[C@]1(c2ccc(F)cc2)OCc2cc(C#N)ccc21 [Citalopram hydrobromide] | 103 ± 25 | 138 | 93.7 ± 14 | 108 | 103 ± 6.7 | 129 | 106 ± 9 | 94.2 ± 24 | 87.9 ± 8.7 |
| CCOC(=O)CC(=O)N1CCSC1COc1ccccc1OC (stereo not given) [Moguisteine] | 68.2 ± 37 | 114 | 102 ± 8.2 | 89.5 | 115 ± 9 | 127 | 83.2 ± 4.3 | 88.7 ± 22 | 131 ± 4.4 |
| CCN(CC)C(=S)SSC(=S)N(CC)CC [Disulfiram] | 140 ± 49 | 75.8 | 71.6 ± 4.1 | 66.5 | 90 ± 5.2 | 92.3 | 82.3 ± 8.8 | 102 ± 8 | 115 ± 14 |
| CCCCC(=O)N(Cc1ccc(-c2ccccc2-c2nn[nH]n2)cc1)C(C(=O)O)C(C)C (stereo not given) [Valsartan] | 112 ± 6 | 118 | 118 ± 24 | 97.2 | 116 ± 24 | 119 | 108 ± 10 | 101 ± 16 | 199 ± 25 |
| N#CC(c1ccc(Cl)cc1)c1c(Cl)cc(-n2ncc(=O)[nH]c2=O)cc1Cl (stereo not given) [Diclazuril] | 98.7 ± 32 | 119 | 64 ± 57 | 95.3 | 59.1 ± 10 | 123 | 96.3 ± 31 | 115 ± 19 | 161 ± 11 |
| Cc1ccc(Cl)c(Nc2ccccc2C(=O)[O-])c1Cl.[Na+] [Meclofenamate Sodium] | 111 ± 10 | 158 | 100 ± 5.1 | 103 | 122 ± 5 | 121 | 92.1 ± 4.6 | 97.8 ± 9.9 | 144 ± 2.2 |
| CCCCCCCN(CC)CCCC(O)c1ccc(NS(C)(=O)=O)cc1.CCCCCCCN(CC)CCCC(O)c1ccc(NS(C)(=O)=O)cc1.O=C(O)C=CC(=O)O (stereo not given) [Ibutilide Fumarate] | 93.5 ± 15 | 121 | 105 ± 18 | 103 | 130 ± 10 | 117 | 96.8 ± 2 | 122 ± 3 | 128 ± 21 |
| O=C(O)c1ccccc1 [Benzoic Acid] | 143 ± 20 | 95.6 | 109 ± 25 | 104 | 70.3 ± 10 | 124 | 110 ± 8 | 127 ± 7.8 | 111 ± 15 |
| O=C(NC(Cc1cc(=O)[nH]c2ccccc12)C(=O)O)c1ccc(Cl)cc1 (stereo not given) [Rebamipide] | 92.4 ± 31 | 129 | 88.63 ± 0.71 | 97 | 117 ± 5.6 | 102 | 100 ± 6.4 | 86.2 ± 10 | 115 ± 8.9 |
| CS(=O)(=O)O.Cc1ccc(NC(=O)c2ccc(CN3CCN(C)CC3)cc2)cc1Nc1nccc(-c2cccnc2)n1 [Imatinib Mesylate (STI571)] | 157 ± 24 | 86.7 | 67.7 ± 12 | 69.7 | 91.3 ± 11 | 99 | 67.8 ± 1.8 | 88.9 ± 6.2 | 114 ± 18 |
| CC1CC(OC(=O)C(O)c2ccccc2)CC(C)(C)C1 (stereo not given) [Cyclandelate] | 110 ± 9.8 | 122 | 87.6 ± 4.9 | 89.1 | 73.5 ± 14 | 113 | 80.8 ± 14 | 93.3 ± 10 | 95.91 ± 0.5 |
| CO/C(O)=N/[C@H](C(=O)N1CC2(CC2)C[C@H]1c1ncc(-c2ccc3c(c2)C(F)(F)c2cc(-c4ccc5nc([C@@H]6[C@H]7CC[C@H](C7)N6C(=O)[C@@H](/N=C(\O)OC)C(C)C)[nH]c5c4)ccc2-3)[nH]1)C(C)C [Ledipasvir] | 103 ± 1.7 | 94.4 | 55.6 ± 3.8 | 80.6 | 99 ± 8.5 | 72.3 | 73.6 ± 4.1 | 64.9 ± 9.5 | 104 ± 1.1 |
| CC1CCc2c(N3CCC(O)CC3)c(F)cc3c(=O)c(C(=O)O)cn1c23 (stereo not given) [Nadifloxacin] | 83.8 ± 17 | 122 | 79 ± 2.1 | 93.8 | 103 ± 3.5 | 120 | 77.6 ± 6.6 | 74.2 ± 3.4 | 122 ± 6.2 |
| CN(C)CCOC(C)(c1ccccc1)c1ccccn1.O=C(O)CCC(=O)O (stereo not given) [Doxylamine Succinate] | 122 ± 18 | 124 | 101 ± 14 | 101 | 90.5 ± 6.7 | 108 | 94.28 ± 0.33 | 97.4 ± 22 | 103.9 ± 0.48 |
| Cc1ccc(-n2[nH]c(C)c(NN=C3C=CC=C(c4cccc(C(=O)O)c4)C3=O)c2=O)cc1C.NCCO.NCCO [Eltrombopag Olamine] | 82.7 ± 71 | 79.3 | 26.4 ± 4 | 71 | 43.8 ± 1.1 | 119 | 76.8 ± 6.6 | 36.8 ± 0.9 | 104 ± 17 |
| CO/N=C(\C(=O)N[C@@H]1C(=O)N2C(C(=O)[O-])=C(COC(C)=O)CS[C@H]12)c1csc(N)n1.[Na+] [Cefotaxime (sodium salt)] | 94.8 ± 14 | 121 | 105 ± 3.7 | 74.9 | 155 ± 13 | 107 | 116.5 ± 0.35 | 99.12 ± 0.99 | 136.3 ± 0.17 |
| O=c1cc[nH]c(=S)[nH]1 [2-Thiouracil] | 107 ± 6.1 | 139 | 94.4 ± 19 | 103 | 82.4 ± 8.2 | 112 | 91.8 ± 2.9 | 117 ± 34 | 178 ± 5.9 |
| OCCN(CCO)c1nc(N2CCCCC2)c2nc(N(CCO)CCO)nc(N3CCCCC3)c2n1 [Dipyridamole] | 90.2 ± 14 | 116 | 87.4 ± 23 | 105 | 96.2 ± 6.1 | 150 | 89.6 ± 3.4 | 112 ± 34 | 142 ± 12 |
